These results are taken from ChEMBL document CHEMBL4513216, “Probing the Open Global Health Chemical Diversity Library for Multistage-Active Starting Points for Next-Generation Antimalarials” (ACS Infect Dis, 2020).

The campaign covered roughly 65,000 compounds. About 2,100 (3.2%) showed an effect of 50% or more. The median lay at about -52%. The list comes from a sample in which strong results are over-represented; it also holds similar structures and randomly drawn compounds.

The test system of this test is Plasmodium falciparum. Description: Screen against P. falciparum Asexual Blood Stage (ABS), at 5uM. Type of test: functional, Dd2. Conditions: tested at 5 uM.
Consider `O=C1NCCCC[C@@H]1NC(=O)C1(N2CCCCC2)Cc2ccccc2C1`, for which the INHIBITION is recorded as -107%.

Consider `COc1cccc(CN2C[C@@H]3COC[C@]3(COc3cccnc3)C2)c1`, for which the INHIBITION is reported as 16.9%.

Turning to `CCN1CCOC(CNCc2ccccc2OCc2ccncc2)C1` (stereo not drawn), the INHIBITION worked out at 55.3%.

In the case of `CCS(=O)(=O)N1CCC(NC(=O)c2cc3ccccc3cc2O)CC1`, the INHIBITION stood at 6.29%.

Regarding `CCN(CC)C(CNCc1ccc(O)cc1)c1ccco1` (stereo not drawn), the INHIBITION is 40.1%.

For the compound `O=C(c1cn[nH]c1)N1CCC2(CCCN(Cc3ccc(F)c(F)c3)C2)C1` (stereo not drawn), the INHIBITION is given as -25.8%.

As to `CCNC(=O)CCC(=O)NC(Cc1ccccc1)c1sccc1C` (stereo not drawn), the INHIBITION came out at -32.2%.

Consider `COc1cccc(-c2cc(CN)ccc2F)c1F`, for which the INHIBITION was found to be -77.3%.

Turning to `COc1ccc(Cl)cc1NCc1cc(C)on1`, the INHIBITION was -142%.

As for `CC(C)Cc1noc(CN2CCN(CCO)CC2)n1`, the INHIBITION is on record as 0.0946%.

With `CN(Cc1ccco1)C[C@H]1OC[C@@H]2CCN(Cc3ccncc3)C[C@@H]21`, the INHIBITION is 2.4%.

Consider `c1ccc(-c2cnn3cc(CN4CCC5(CCO5)CC4)cnc23)cc1`, for which the INHIBITION is -302%.

Take `COCCN1CCC2(CC1)CC(NC(=O)CC1CC1)c1ccccc1O2` (stereo not drawn): the INHIBITION was -92.9%.

In the case of `C[C@@H]1CN(C2(C(=O)N3CCSCC3)Cc3ccccc3C2)C[C@H](C)O1`, the INHIBITION is given as -238%.

As to `c1cnn(CC2CCCN2Cc2cn3ccsc3n2)c1` (stereo not drawn), the INHIBITION is listed as 64.9%.

With `c1cnc(NCc2noc3c2CN(CCN2CCCC2)CC3)nc1`, the INHIBITION is given as -63.3%.

On to `CNc1ccc(CC2CCCN(Cc3c[nH]cn3)C2)nn1` (stereo not drawn), for which the INHIBITION was -105%.

With `COCCN1CCC(NC(=O)NCC2(c3cccc(F)c3)CC2)C1` (stereo not drawn), the INHIBITION amounted to -77.2%.

For `CCc1nnc2n1CCN(C(C(=O)NC1CC1)c1ccccc1)C2` (stereo not drawn), the INHIBITION was -119%.

As for `CCC(CN1CCCC1)NC(=O)Cc1c(C)[nH]c2cc(C)cc(C)c12` (stereo not drawn), the INHIBITION is 61.6%.

As to `O=C(c1ccccc1)N1C[C@@H]2CCCO[C@@H]2[C@H](N2CCCC2)C1`, the INHIBITION is reported as -41.1%.

With `CCn1c(CN2CCN(CCOC)CC2)nc2c(F)cccc21`, the INHIBITION amounted to 68.6%.

On to `O=C(c1ccc2[nH]ccc2c1)N1Cc2nc(CN3CCCCC3)oc2C1`, for which the INHIBITION was -72.8%.

For the compound `Cn1nc2c(cc1=O)CN(Cc1coc(-c3ccccc3)n1)CC2`, the INHIBITION is -138%.

For `COc1ccc(CNc2c(N3CCN(C(C)=O)CC3)c(=O)c2=O)cc1`, the INHIBITION is reported as -16.8%.

Turning to `O=C(c1cccc(F)c1Cl)N(CCO)CC1CC1`, the INHIBITION is on record as 9.7%.

As to `CN(C)[C@H]1CCCCN(Cc2ccccc2Cn2cccn2)C1`, the INHIBITION was 51%.

In the case of `Cc1cc(C(=O)NC2CCc3c(ccc(=O)n3CCN(C)C)C2)no1` (stereo not drawn), the INHIBITION is on record as -24%.

As for `NC(=O)c1ccccc1Oc1cnc(C2CCCN2)cn1` (stereo not drawn), the INHIBITION is -95.3%.

In the case of `c1cc(C2CCN(c3ncnc4c3CCNCC4)CC2)ccn1`, the INHIBITION is given as 27.2%.

Take `Cc1c(C)n(CC(O)CN2CCOCC2)c2c(Cl)cccc12` (stereo not drawn): the INHIBITION is recorded as -15.7%.

In the case of `COCC(=O)N1C[C@@H]2CCCO[C@@H]2[C@H](N(C)Cc2ccco2)C1`, the INHIBITION is listed as -22.6%.

As to `N[C@@H]1c2ccccc2C2(CCN(c3cc(C(F)(F)F)ccn3)CC2)[C@H]1O`, the INHIBITION came to -15.6%.

For the compound `OC[C@@H]1CCCN1c1nccc(-c2c[nH]nc2-c2ccncc2)n1`, the INHIBITION came to 68.3%.

Take `Cn1ccnc1CN1CCN(CC2CC2)[C@@H]2CS(=O)(=O)C[C@@H]21`: the INHIBITION is listed as -222%.

Take `CC(=O)c1cccc(OCCCC(=O)NCC2CCCN2C)c1` (stereo not drawn): the INHIBITION is on record as 3.79%.

Turning to `COC(=O)CNCC1(O)CCCN(Cc2cccc(F)c2F)C1=O` (stereo not drawn), the INHIBITION was -51%.

In the case of `Cc1ccc(OC2(C(=O)NC(C)c3csc(C)n3)CCNCC2)cc1` (stereo not drawn), the INHIBITION was 11.3%.

Regarding `CCc1ccccc1OCC(=O)Nc1ccnc(OCCN(C)C)c1`, the INHIBITION was determined as 59.7%.

`CC(=O)N1CCc2nc(-c3ccc(F)cc3)nc(NC(C)C)c2CC1`: the INHIBITION is on record as 6.79%.

As for `Fc1cccc(-c2nnn3c2COC(CNCc2ccsc2)C3)c1` (stereo not drawn), the INHIBITION was -82.8%.

Regarding `CC(C)(C)NS(=O)(=O)c1ccccc1CNCc1cccc(O)c1`, the INHIBITION came to 56.9%.

Turning to `Cc1cc(N2CCCN(Cc3ccc(C)o3)CC2)ccn1`, the INHIBITION is recorded as 35.2%.

`CC(C)c1ncc2c(n1)CN(CC(=O)Nc1ccc(Cl)cn1)CC2`: the INHIBITION is reported as -65.1%.

On to `Cc1cc(S(=O)(=O)N2CC[C@@H](O)C2)c(Cl)cc1F`, for which the INHIBITION is recorded as -123%.

With `CCN1CCN(S(=O)(=O)c2cc(C)c(Cl)cc2Cl)CC1`, the INHIBITION is given as 64.3%.

On to `COc1ccc2[nH]cc(-c3ccnc(NC4CCCC4)n3)c2c1`, for which the INHIBITION is given as 58.8%.

Consider `Cc1nc(NCC2CC2)nc2c1COCC21CCN(S(=O)(=O)C2CC2)C1` (stereo not drawn), for which the INHIBITION is reported as 12.5%.

Turning to `O=C(CN1C[C@@H]2CC[C@H]1CN(Cc1ccccn1)C2)NCc1cccs1`, the INHIBITION was determined as 68.4%.

In the case of `CC(C)(C)n1nnnc1CN(CCc1ccccc1)Cc1ccccc1`, the INHIBITION is 20.2%.

For the compound `CC(C)CC(C)NCc1cccnc1N1CCOCC1` (stereo not drawn), the INHIBITION is 60.8%.

Take `O=S(=O)(c1cccs1)N1Cc2nc(CN3CCCC3)oc2C1`: the INHIBITION is -84.5%.

With `COCC(=O)N1CCCC1c1ccc(C(=O)NCCN2CCCCC2)s1` (stereo not drawn), the INHIBITION was -139%.
